Our source for the composite z-score and z-score values is PubChem BioAssay.

In assay [1] the test system is PRMT1 (protein arginine N-methyltransferase 1). Briefly: PRMT1 binders on small-molecule microarrays, primary screen, biochemical, small-molecule microarray, 635 nm fluorescence (AID 1088).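 Further: binding of Prmt1 protein to compounds spotted on small-molecule microarray slides.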 To be noted: small-molecule microarray binding, higher = more signal.
Assay [2] in a line: yeast growth modulation, basal conditions, primary screen, YJM789 clinical isolate, OD600, 24 h (AID 1089).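 Further: growth of clinical yeast isolate S. cerevisiae YJM 789 seeded 1000 cells per well; test concentration not given here.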 To be noted: S. cerevisiae YJM789 growth, higher = more signal, called active from +8 up or from −8 down.
A short description of assay [3]: fission yeast growth modulation, primary screen, strain 972, OD600, 24 h, no modulator (AID 1090).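 Further: basal condition with compound alone and no growth modifier present; test concentration not given here.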 The note with it: S. pombe 972 growth, higher = more signal, called active from +8 up or from −8 down.
Assay [4] can be described thus: S. cerevisiae growth modulation with rapamycin, primary screen, strain BY4716, OD600, 96 h (AID 1091). Further: test concentration not given here. The note with it: higher = more signal, called active from +8 up or from −8 down.
Assay [5] concerns the target Torsin-1A-interacting protein 2 (Homo sapiens) (UniProt Q8NFQ8). Briefly: LULL1 binders on small-molecule microarray, primary screen, cell lysate, human LULL1 lysate, 635/667 nm fluorescence (AID 1092).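 Further: probe is lysate of COS7 cells overexpressing human LULL1; score merges per-feature 667 nm fluorescence with signal-to-noise.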 To be noted: hLULL1 lysate binding, 635 nm fluorescence, higher = more signal.
The nature of assay [6]: E. coli growth modulation, two-sided OD650, primary screen, E. coli filamentation project, strain DRC41, 24 h (AID 1093).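 Further: MC1000 strain lacking acrAB efflux and sulA so SOS filamentation is blocked; test concentration not given here.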 The note with it: OD650, 24 h, higher = more signal, called active from +8 up or from −8 down.
A short description of assay [7]: small-molecule microarray binders of probe aLefty2, primary screen, biochemical, biotinylated probe, 635/667 nm fluorescence (AID 1094).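 Further: score merges spot fluorescence near 667 nm with spot signal-to-noise ratio.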 To be noted: higher = more signal.
Assay [8] has as its system Noggin (protein binding on small-molecule microarray). Briefly: Noggin binders on small-molecule microarray, primary screen, biochemical, 635/667 nm fluorescence (AID 1095).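 Further: score merges 667 nm feature fluorescence with signal to noise over triplicate slides.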 To be noted: 635 nm fluorescence, higher = more signal.
Assay [9] deals with Neurogenic locus notch homolog protein 3 (Homo sapiens) (UniProt Q9UM47). Kind of assay: NOTCH3 binders on small-molecule microarray, primary screen, biochemical, 635/667 nm fluorescence (AID 1096). To be noted: NOTCH3 binding, 635 nm fluorescence, higher = more signal.
Chain of Neurogenic locus notch homolog protein 3 (Homo sapiens) (Q9UM47 whole entry, looked up): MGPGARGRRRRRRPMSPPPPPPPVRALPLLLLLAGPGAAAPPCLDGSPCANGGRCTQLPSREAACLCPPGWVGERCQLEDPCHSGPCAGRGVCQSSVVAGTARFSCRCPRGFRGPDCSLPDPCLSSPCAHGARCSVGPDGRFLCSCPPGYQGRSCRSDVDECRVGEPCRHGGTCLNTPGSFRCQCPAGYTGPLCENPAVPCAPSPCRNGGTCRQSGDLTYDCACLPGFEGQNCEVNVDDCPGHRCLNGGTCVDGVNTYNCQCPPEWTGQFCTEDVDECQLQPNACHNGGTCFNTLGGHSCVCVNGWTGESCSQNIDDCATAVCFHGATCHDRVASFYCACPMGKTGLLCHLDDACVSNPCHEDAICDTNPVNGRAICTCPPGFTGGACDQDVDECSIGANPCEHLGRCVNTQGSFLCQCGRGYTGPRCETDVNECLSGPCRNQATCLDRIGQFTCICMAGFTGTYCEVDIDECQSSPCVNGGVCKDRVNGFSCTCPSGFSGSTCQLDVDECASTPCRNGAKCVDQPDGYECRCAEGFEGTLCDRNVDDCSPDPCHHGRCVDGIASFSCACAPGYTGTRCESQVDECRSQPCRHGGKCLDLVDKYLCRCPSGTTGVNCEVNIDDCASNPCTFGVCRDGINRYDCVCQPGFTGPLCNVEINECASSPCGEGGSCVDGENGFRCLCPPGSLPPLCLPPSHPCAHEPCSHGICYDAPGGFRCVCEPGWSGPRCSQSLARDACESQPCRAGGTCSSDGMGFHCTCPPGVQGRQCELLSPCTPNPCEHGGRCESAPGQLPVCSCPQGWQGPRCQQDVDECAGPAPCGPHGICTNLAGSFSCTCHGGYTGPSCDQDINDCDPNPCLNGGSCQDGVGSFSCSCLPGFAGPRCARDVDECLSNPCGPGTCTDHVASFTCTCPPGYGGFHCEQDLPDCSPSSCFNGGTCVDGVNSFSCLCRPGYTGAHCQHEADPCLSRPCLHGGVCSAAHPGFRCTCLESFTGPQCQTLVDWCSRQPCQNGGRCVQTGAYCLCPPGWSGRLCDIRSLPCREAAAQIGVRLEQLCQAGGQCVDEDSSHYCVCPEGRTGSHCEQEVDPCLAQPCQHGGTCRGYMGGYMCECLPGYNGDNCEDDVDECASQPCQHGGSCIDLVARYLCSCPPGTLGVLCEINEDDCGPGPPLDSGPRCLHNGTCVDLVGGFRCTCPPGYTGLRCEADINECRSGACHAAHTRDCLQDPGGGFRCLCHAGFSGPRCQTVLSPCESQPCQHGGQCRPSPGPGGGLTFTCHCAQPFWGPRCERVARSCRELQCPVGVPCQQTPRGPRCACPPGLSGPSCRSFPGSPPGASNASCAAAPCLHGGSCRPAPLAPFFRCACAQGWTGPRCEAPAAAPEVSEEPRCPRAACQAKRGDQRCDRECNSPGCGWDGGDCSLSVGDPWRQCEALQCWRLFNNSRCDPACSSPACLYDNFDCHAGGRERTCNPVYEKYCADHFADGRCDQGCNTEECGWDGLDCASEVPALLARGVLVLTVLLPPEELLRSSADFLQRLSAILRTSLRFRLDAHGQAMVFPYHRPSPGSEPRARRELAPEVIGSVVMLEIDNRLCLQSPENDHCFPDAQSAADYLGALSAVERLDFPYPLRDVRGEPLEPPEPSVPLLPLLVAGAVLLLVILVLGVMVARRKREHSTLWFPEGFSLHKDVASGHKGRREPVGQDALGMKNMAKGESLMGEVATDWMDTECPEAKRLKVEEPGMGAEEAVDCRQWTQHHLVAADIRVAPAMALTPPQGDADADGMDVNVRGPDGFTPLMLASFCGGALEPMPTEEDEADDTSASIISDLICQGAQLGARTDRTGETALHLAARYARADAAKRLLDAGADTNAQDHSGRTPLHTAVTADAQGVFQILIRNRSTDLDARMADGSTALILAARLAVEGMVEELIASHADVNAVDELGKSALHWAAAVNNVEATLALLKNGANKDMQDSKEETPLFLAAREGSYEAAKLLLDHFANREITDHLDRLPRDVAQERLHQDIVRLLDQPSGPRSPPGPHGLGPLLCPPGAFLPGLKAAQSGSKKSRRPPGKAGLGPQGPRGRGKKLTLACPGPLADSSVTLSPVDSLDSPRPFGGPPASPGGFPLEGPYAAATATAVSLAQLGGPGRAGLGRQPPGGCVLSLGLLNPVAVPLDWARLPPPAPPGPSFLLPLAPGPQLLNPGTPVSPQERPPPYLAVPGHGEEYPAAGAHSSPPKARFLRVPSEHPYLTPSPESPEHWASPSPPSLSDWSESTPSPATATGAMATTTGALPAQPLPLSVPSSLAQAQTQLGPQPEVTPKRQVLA
A short description of assay [10]: small-molecule microarray binders of probe aEGFR, primary screen, biochemical, biotinylated probe, 635/667 nm fluorescence (AID 1097).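 Further: probe is a biotinylated anti-EGFR antibody binding compounds printed on slides; score combines fluorescence near 667 nm and signal to noise of each spot.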 To be noted: higher = more signal.
In assay [11] the test system is Plasmodium falciparum Sir2 (PF13_0152, Sir2A). Kind of assay: pfSir2 binders on small-molecule microarrays, primary screen, biochemical, small-molecule microarray, 635 nm fluorescence (AID 1098).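 Further: score merges spot fluorescence intensity with its signal-to-noise ratio.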 The note with it: small-molecule microarray binding, fluorescence 635 nm; higher = more signal.
Assay [12] in a line: small-molecule microarray binders of probe aDKK1, primary screen, biochemical, biotinylated probe, 635/667 nm fluorescence (AID 1099).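 Further: score merges 667nm spot fluorescence with signal to noise across triplicate slides; reference of the scale not given here.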 The note with it: higher = more signal.
A short description of assay [13]: small-molecule microarray binders of probe aCHRDL2, primary screen, biochemical, biotinylated probe, 635/667 nm fluorescence (AID 1100). To be noted: higher = more signal.
Assay [14] is described as follows: splicing luciferase reporter signal modulators, primary screen, spliceosome inhibition project, cell-based, HEK293, splice +/- reporter (AID 1101).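 Further: HEK293 cells carrying a splicing-competent luciferase reporter gene; test concentration not given here.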 The note with it: luminescence, 24 h, higher = more signal, called active from +8 up or from −8 down.
Assay [15] has as its target Fibroblast growth factor 10 (Homo sapiens) (UniProt O15520). Kind of assay: FGF10 binders on small-molecule microarrays, primary screen, biochemical, small-molecule microarray, 635 nm fluorescence (AID 1102). To be noted: FGF10 binding, fluorescence 635 nm, higher = more signal.
In assay [16] the test system is glycogen synthase kinase-3 (GSK3A per assay name; protocol says GSK3B). Briefly: GSK3 binders on small-molecule microarrays, primary screen, biochemical, small-molecule microarray, 635 nm fluorescence, GSK3A (AID 1103). Further: the record names both GSK3A and GSK3B. To be noted: small-molecule microarray binding, fluorescence 635 nm; higher = more signal.
The target in assay [17] is Epidermal growth factor receptor (Homo sapiens) (UniProt P00533). Kind of assay: EGFR binders on small-molecule microarrays, primary screen, biochemical, small-molecule microarray, 635 nm fluorescence (AID 1104).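 Further: score merges 667 nm emission intensity with spot signal to noise over triplicate slides.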 To be noted: EGFR binding, higher = more signal.
Chain of Epidermal growth factor receptor (Homo sapiens) (P00533 whole entry, looked up): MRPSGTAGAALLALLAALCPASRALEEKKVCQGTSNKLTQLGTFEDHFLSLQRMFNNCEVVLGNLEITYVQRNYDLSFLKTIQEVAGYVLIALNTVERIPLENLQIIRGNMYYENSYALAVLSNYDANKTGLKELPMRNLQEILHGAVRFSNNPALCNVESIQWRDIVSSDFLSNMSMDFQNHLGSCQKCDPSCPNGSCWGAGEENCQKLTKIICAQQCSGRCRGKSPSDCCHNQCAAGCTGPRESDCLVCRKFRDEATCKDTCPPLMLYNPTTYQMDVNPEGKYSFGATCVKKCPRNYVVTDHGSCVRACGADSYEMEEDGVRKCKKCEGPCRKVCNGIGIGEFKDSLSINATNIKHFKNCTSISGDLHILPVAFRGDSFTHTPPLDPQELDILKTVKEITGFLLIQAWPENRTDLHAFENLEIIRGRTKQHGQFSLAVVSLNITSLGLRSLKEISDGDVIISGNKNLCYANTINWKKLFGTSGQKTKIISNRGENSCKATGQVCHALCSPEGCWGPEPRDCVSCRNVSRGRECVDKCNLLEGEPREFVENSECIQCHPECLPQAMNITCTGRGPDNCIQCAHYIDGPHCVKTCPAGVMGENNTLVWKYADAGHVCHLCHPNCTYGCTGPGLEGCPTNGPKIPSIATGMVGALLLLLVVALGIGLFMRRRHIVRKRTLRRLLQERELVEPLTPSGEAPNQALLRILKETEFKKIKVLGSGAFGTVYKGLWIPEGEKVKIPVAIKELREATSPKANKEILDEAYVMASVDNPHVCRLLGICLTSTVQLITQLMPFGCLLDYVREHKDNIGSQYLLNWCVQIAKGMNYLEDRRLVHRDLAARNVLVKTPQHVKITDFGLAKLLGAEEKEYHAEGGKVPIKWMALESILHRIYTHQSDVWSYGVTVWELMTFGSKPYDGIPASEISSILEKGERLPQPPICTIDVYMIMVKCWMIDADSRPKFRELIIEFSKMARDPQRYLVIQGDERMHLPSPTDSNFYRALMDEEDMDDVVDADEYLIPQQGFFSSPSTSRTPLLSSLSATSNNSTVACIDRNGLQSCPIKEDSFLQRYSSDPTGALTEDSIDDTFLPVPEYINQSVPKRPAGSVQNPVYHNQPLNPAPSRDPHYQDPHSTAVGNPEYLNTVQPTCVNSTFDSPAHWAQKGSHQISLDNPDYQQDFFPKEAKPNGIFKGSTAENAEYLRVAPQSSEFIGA
The target of assay [18] is Follistatin-related protein 3 (Homo sapiens) (UniProt O95633). Kind of assay: FSTL3 binders on small-molecule microarrays, primary screen, biochemical, small-molecule microarray, 635 nm fluorescence (AID 1105).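 Further: score merges emission near 667 nm and signal to noise per printed spot across three slides.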 The note with it: FSTL3 binding, higher = more signal.
Chain of Follistatin-related protein 3 (Homo sapiens) (O95633 whole entry, looked up): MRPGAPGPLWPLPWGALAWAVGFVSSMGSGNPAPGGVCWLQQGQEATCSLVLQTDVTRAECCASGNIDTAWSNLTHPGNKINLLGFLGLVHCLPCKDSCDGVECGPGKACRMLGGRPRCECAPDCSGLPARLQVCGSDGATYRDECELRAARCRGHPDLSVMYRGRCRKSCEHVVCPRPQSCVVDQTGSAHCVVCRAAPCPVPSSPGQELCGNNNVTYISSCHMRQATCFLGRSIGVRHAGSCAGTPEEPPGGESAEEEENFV
The target of assay [19] is Dickkopf-related protein 1 (Homo sapiens) (UniProt O94907). Kind of assay: DKK1 binders on small-molecule microarrays, primary screen, biochemical, small-molecule microarray, 635 nm fluorescence scan (AID 1106).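 Further: score merges emission near 667 nm with signal to noise over three replicate slides.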 The note with it: DKK1 binding, higher = more signal.
Chain of Dickkopf-related protein 1 (Homo sapiens) (O94907 whole entry, looked up): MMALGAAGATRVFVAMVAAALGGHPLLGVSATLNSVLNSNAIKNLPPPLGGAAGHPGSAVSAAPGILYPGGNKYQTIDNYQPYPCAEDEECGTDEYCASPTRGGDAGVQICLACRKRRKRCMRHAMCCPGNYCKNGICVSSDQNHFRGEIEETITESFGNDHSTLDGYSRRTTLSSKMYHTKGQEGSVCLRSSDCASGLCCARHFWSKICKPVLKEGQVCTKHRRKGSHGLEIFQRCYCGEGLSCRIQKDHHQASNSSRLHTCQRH
In assay [20] the test system is Inhibin beta A chain (activin A). Kind of assay: INHBA (activin A) binders on microarrays, primary screen, biochemical, small-molecule microarray, 635 nm fluorescence scan (AID 1107).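 Further: mouse activin A protein probed at 4.33 µg/mL on printed slides; score merges bound-protein fluorescence near 667 nm with spot signal-to-noise.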 To be noted: small-molecule microarray binding, higher = more signal.

Molecules are shown by their SMILES. The source made the active and inactive calls.

Chain of Fibroblast growth factor 10 (Homo sapiens) (O15520 whole entry, looked up): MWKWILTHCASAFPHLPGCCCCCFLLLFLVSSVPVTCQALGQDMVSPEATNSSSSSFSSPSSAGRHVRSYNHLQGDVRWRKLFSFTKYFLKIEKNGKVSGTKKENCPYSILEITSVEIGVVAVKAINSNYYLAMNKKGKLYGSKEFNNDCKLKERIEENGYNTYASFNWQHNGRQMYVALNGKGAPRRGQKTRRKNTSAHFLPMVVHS
Chain of Torsin-1A-interacting protein 2 (Homo sapiens) (Q8NFQ8 whole entry, looked up): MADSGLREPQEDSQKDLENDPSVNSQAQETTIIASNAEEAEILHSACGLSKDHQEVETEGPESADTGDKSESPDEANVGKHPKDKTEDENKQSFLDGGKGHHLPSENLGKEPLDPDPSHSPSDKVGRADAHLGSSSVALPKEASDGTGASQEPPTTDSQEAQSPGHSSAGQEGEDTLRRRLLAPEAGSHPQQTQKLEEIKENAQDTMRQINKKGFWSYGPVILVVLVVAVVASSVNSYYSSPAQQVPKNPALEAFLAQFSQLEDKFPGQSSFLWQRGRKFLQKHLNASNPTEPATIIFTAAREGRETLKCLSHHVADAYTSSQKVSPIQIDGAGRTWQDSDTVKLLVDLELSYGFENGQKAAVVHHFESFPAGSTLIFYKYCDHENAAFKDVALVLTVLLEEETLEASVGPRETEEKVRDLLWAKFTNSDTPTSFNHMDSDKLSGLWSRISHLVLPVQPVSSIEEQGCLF

Consider `COCCCNC(=O)[C@@H]1c2ccccc2C(=O)N(Cc2cc(C(F)(F)F)cc(C(F)(F)F)c2)[C@H]1c1ccc(CO)cc1`, for which the composite z-score in [1] was -0.217; in [5], 0.928; in assay [7], -0.164; in assay [8] it was -0.441; in assay [9] it was -0.305; in assay [10], 0.45. In addition, the composite z-score in assay [11] was -1.09; in [12] it was 1.15; in assay [13], 0.291; in assay [15], -0.0413; in [16], 0.0135; in assay [17] it was -0.301. The composite z-score in assay [18] was 0.142; in assay [19] it was 0.346; in assay [20], 0.92. Further, the z-score was 0.109 (inactive) in assay [2]; 0.144 (inactive) in assay [3]; -0.405 (inactive) in assay [4]; 0.329 (inactive) in [6]; -0.475 (inactive) in [14].

As for `CC(C)C[C@@H]1NC(=O)[C@@]23C(=O)N[C@@H](Cc4ccccc4)C2[C@H](C)[C@@]2(C)O[C@H]2C3/C=C/C/C=C\CNC(=O)[C@@H](CC(C)C)NC1=O` (stereo not given in full), the composite z-score is 1.55 in assay [1]; 2.16 in [5]; -0.184 in [7]; 0.914 in assay [8]; 0.895 in assay [9]; -0.0814 in [10]. Also, the composite z-score in [11] was 0.331; in assay [12] it was -0.299; in assay [13], -0.496; in assay [15], 0.37; in [16], 0.193; in [17] it was 0.367. The composite z-score in assay [18] was 1.1; in assay [19] it was 0.511; in assay [20] it was 0.904. The z-score in [2] is -0.652 (inactive); in assay [3] it was -17.9 (active); in assay [4] it was 0.241 (inactive); in assay [6], -0.313 (inactive); in [14], -0.958 (inactive).

As to `C=C(CCCC)/C(=C/C[C@H](OC(C)=O)c1cccc(OCCO)c1)c1cc(C(=O)OC)ccc1OC`, the composite z-score was 0.326 in assay [1]; 0.628 in assay [5]; -0.101 in assay [7]; 1.04 in assay [8]; 0.195 in [9]; -0.154 in [10]. Further, the composite z-score is 0.286 in assay [11]; -0.197 in assay [12]; -0.096 in [13]; 0.148 in assay [15]; -0.157 in assay [16]; -0.842 in [17]. Moreover, the composite z-score is -0.574 in [18], -0.344 in [19] and 0.518 in [20]. For the same compound, the z-score in assay [2] was 0.117 (inactive); in assay [3] it was -0.602 (inactive); in assay [4], -0.894 (inactive); in [6], 1.01 (inactive); in assay [14], -0.325 (inactive).

Take `CC(C)C(=C=CC[C@@H](O)c1ccc(OCCO)cc1)CCO`: the composite z-score in assay [1] is 0.693; in assay [5], -0.0081; in [7] it was -0.225; in assay [8], 0.96; in assay [9] it was 0.271; in [10], -0.146. Moreover, the composite z-score in assay [11] is 0.959; in [12], -0.233; in assay [13], 0.0776; in [15], 0.688; in assay [16], -0.579; in [17], -0.395. For the same compound, the composite z-score in assay [18] was 0.196; in assay [19], -0.117; in assay [20], 0.516. Also, the z-score in assay [2] is -1.21 (inactive); in assay [3] it was -1.32 (inactive); in assay [4] it was -1.4 (inactive); in [6], 1.23 (inactive); in [14] it was -0.35 (inactive).

Consider `CC(=O)c1ccc(C(O)C2C=CC3C(=O)NC(=O)C3N2Nc2ccc(Cl)cc2Cl)cc1` (stereo not given), for which the composite z-score in [1] was -0.002; in assay [5], 3; in [7] it was 0.0277; in assay [8], -0.742; in assay [9], 0.424; in [10], -0.0828. The composite z-score is 0.366 in assay [11]; 0.947 in assay [12]; 1.02 in [13]; 0.554 in assay [15]; -0.454 in assay [16]; 0.0262 in assay [17]. Also, the composite z-score was 0.141 in assay [18], -0.291 in assay [19] and 1.03 in assay [20]. Moreover, the z-score in [2] is 0.727 (inactive); in [3] it was 0.973 (inactive); in assay [4], 1.14 (inactive); in [6], -1.08 (inactive); in [14] it was 0.58 (inactive).

As to `C=C(COC)C(=O)CC[C@@H](OC(C)=O)c1ccc(OCCO)cc1`, the composite z-score in assay [1] was 1.07; in [5], 0.276; in assay [7], -0.159; in assay [8], 0.482; in assay [9] it was 0.512; in assay [10], -0.21. Also, the composite z-score in [11] was 1.09; in assay [12] it was 0.237; in assay [13], 0.523; in assay [15] it was 0.977; in assay [16], 0.186; in assay [17], -0.484. Besides, the composite z-score in [18] is 0.278; in [19] it was -0.0393; in assay [20] it was 1.42. Also, the z-score in [2] was 0.0756 (inactive); in assay [3], -2.44 (inactive); in assay [4] it was -0.056 (inactive); in assay [6] it was -0.0345 (inactive); in [14], 2 (inactive).
